Bioassay records (PubChem BioAssay)
Many of the other results were omitted from the sample, so hits are more common in it than they were.
Tb PFK inh-1 – inhibitors of T. brucei phosphofructokinase. O15648. Potency, µM (titrated, usually from 57.5 µM), hits mostly inhibitors. T. brucei PFK, ADP-Glo luminescence. 0.17% of 330,000 active. AID 485367; also: nearly all actives have a fitted effect of over 60% in size
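Luminescent ADP detection (ADP-Glo, two-step: ATP depletion then ADP-to-ATP conversion for luciferase) reported PFK activity after 45 min room-temperature reaction of 1.25 nM enzyme with 0.5 mM F6P and 0.1 mM ATP at pH 8.0.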
MBNL1 CUG block – MBNL1-poly(CUG) RNA binding inhibition. Q9NR56. TR-FRET MBNL1-His/biotin-(CUG)12 binding, 665/545 ratio. 0.036% of 280,000 active. Potency, µM (top dose mostly 57.5 µM), usual class: inhibitors; active = well fitted inhibition curve with a large enough effect in the signal ratio, with a control signal flat, not every such curve was filed as active; inconclusive = small, poorly fitted or top-dose-only effect, or effect the other way, or a change in a side signal; inactive = no such curve, though single readings can be large or run the other way; the % refers to the signal ratio
Target sequence (Q9NR56 whole entry, looked up): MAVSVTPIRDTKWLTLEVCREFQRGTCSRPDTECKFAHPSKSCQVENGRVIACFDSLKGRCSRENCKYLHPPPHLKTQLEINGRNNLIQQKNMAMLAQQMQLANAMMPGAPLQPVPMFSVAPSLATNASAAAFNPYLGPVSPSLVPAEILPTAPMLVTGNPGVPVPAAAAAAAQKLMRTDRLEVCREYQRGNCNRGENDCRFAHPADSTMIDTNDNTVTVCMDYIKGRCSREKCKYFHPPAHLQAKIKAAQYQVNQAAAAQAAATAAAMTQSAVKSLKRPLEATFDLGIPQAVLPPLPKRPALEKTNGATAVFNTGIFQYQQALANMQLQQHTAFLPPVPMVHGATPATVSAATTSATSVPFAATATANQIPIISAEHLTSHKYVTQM
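His-tagged MBNL1 binding to biotinylated (CUG)12 RNA was measured by TR-FRET using terbium anti-His antibody (0.055 ng/ul final) and streptavidin-XL665 (5 nM final). Compounds were titrated 92 nM to 58 uM; 60 min at room temperature.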
IMPase Li cell – IMPase inhibition in cells with lithium potentiation; CHO-M1 cells, IP1 TR-FRET (IP-One), carbachol + lithium; Potency, µM (top dose mostly 59.4 µM), most hits filed as inhibitors; 0.35% of 210,000 active;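 also: IP1 builds up when IMPase is blocked and the TR-FRET signal falls; nearly all actives have a fitted effect of over 50% in size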
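Concentration–response in CHO-M1 cells, lithium-potentiated; 30 min at 37C. IP1 detected by competitive TR-FRET after 10 min lysis at RT. Hill-fitted AC50.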
RGS12 GoLoco inh – blocks human Gai1 binding to RGS12 GoLoco peptide, red readout; Gai1:RGS12 GoLoco peptide FP, rhodamine, 10 min; Potency, µM (highest dose often 61.6 µM), hits mostly inhibitors; 0.44% of 230,000 active; AID 880; active = well fitted inhibition curve with a large enough effect, not every such curve was filed as active; inactive = no such curve, though single readings can be large or run the other way; also: nearly all actives have a fitted effect of over 30% in size
Target sequence (P63096 whole entry, looked up): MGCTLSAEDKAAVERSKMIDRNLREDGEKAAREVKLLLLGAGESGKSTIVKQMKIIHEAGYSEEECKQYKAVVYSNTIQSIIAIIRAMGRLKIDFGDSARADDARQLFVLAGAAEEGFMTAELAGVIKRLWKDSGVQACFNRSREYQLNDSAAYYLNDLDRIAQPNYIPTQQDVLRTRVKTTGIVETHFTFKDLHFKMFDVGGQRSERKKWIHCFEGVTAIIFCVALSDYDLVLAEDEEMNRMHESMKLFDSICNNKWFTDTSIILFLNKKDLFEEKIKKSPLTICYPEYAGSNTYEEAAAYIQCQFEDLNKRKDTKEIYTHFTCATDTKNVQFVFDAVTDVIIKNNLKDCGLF
NPSR antagonist – neuropeptide S receptor (human) antagonism, cAMP; Q6W5P4; CHO-NPSR cells, cAMP TR-FRET, antagonist mode; Potency, µM (top dose mostly 38.3 µM), actives largely listed as inhibitors; 1% of 220,000 active; also: nearly all actives have a fitted effect of over 50% in size
Tb PFK KinaseGlo – Tb phosphofructokinase inhibition, orthogonal luminescence; shares compounds with Tb PFK inh-1; Tb PFK enzyme, ATP depletion, Kinase-Glo Plus luminescence; Potency, µM (titrated, usually from 57.5 µM); 47% of 1,100 active; calls by dose curve; also: nearly all actives have a fitted effect of over 60% in size
Tb PFK inh-2 – validation of T. brucei phosphofructokinase inhibitors | 41% of 1,100 active | purified T. brucei PFK, ADP-Glo luminescence, 45 min | Potency, µM (doses to about 57.5 µM), actives largely listed as inhibitors | shares compounds with Tb PFK inh-1; also: nearly all actives have a fitted effect of over 60% in size
Hits are given with their value; n = inactive; u = inconclusive; x = not tested or not shown; [ ] = remark or other dose. Unless noted, calls follow the shape of the dose curve; as a rule, active = well fitted curve in the direction sought with a large enough effect; inconclusive = small, poorly fitted or top-dose-only effect, or another doubt; inactive = no such curve, though single readings can be large; an effect the other way counts as inactive or inconclusive.

SMILES	Tb PFK inh-1	MBNL1 CUG block	IMPase Li cell	RGS12 GoLoco inh	NPSR antagonist	Tb PFK KinaseGlo	Tb PFK inh-2
CC(NCc1ccc(Cl)c(Cl)c1)C(O)c1ccccc1 (centres undefined)	u	n	n	n	n	12µM	23.9µM
CC1CN(c2ccc([N+](=O)[O-])cc2Cl)CCN1 (centres undefined)	9.5µM	u	n	n	n	27µM	30µM
CCCOC(=O)c1cc2c(cn1)[nH]c1ccccc12	x	x	n	n	x	x	x
c1ccc2c(c1)CCCC2	x	x	n	n	x	x	x
N#Cc1ccc(NC(=O)CCNC(=O)c2ccco2)cc1Cl	n	n	x	x	x	x	x
NS(=O)(=O)c1ccc(NC(=S)NCc2ccc(Cl)cc2)cc1	12µM	n	n	n	n	2.69µM	5.36µM
COc1cc(CNC(=O)CCCC/C=C/C(C)C)ccc1O	u	x	n	n	x	x	x
CC(=O)[O-].CC(=O)[O-].O.O.[Cd+2]	x	x	n	n	x	x	x
COc1ccc(CN(C)S(=O)(=O)c2nnc(NC(=O)c3ccccc3Br)s2)cc1	n	n	x	x	x	x	x
O=[N+]([O-])c1ccc(O[C@@H]2O[C@H](CO)[C@@H](O)[C@H](O)[C@H]2F)c([N+](=O)[O-])c1	x	u	n	n	n	x	x
CCCNC(=O)Cn1sc2nc(C)cc(C)c2c1=O	8.5µM	n	x	7.9µM	n	u	8.5µM
CN1C2CCC1C(C(=O)O)C(O)C2 (centres undefined)	n	x	x	x	x	x	x
Nc1ncnc2c1ncn2[C@@H]1O[C@H](COP(=O)(O)OP(=O)(O)OP(=O)(O)O)[C@H]2OC3(O[C@H]21)C([N+](=O)[O-])=CC(=[N+]([O-])[O-])C=C3[N+](=O)[O-] (some centres undefined)	x	x	n	n	x	x	x
O=C(Cc1ccc(Cl)c(Cl)c1)Nc1cccc(S(=O)(=O)N2CCOCC2)c1	21µM	n	n	n	n	9.5µM	17µM
COc1ccc(CC(=O)OCC(=O)NC2CC2)cc1	23.9µM	x	x	x	x	u	n
CCCCC(=O)Nc1ccc(F)c(Cl)c1	u	u	n	n	n	u	n
Clc1cccc(CN2C3=NCCCN3c3ccccc32)c1	u	u	x	x	x	u	u
Brc1ccc(CN2C3=NCCCN3c3ccccc32)cc1	u	n	n	n	n	26.9µM	u
O=C(OCc1cccc([N+](=O)[O-])c1)c1ccc[nH]c1=O	7.6µM	n	x	x	x	8.5µM	6.7µM
CCN(CC)C(=O)c1ccc(NC(=O)c2cccc(S(=O)(=O)N3CCN(C)CC3)c2)cc1	n	n	x	x	x	x	x
CN1CCC[C@@H]1c1cccnc1.O=C(O)c1ccccc1O.O=C([OH2+])c1ccccc1O.O=C([OH2+])c1ccccc1O.O=C([OH2+])c1ccccc1O.[Mn]	x	x	n	n[14.2 µM]	x	x	x
O=C(NN1C(=O)CSC1=S)C(=O)NN1C(=O)CSC1=S	u	n	n	n	n	u	n
CCN1C(=O)C(=C/C=C/c2ccco2)C(=O)N(CC)C1=S	n	n	n	n	n	x	x
C/C(O)=C(/C#N)C(=O)Nc1cc(Br)ccc1Br	x	x	n	n	x	x	x
Cc1[nH]nc2c1C(c1cc(Br)cs1)C(C#N)=C(N)O2 (centres undefined)	u	n[11.5 µM]	n	n	n	u	u
SMILES	Tb PFK inh-1	MBNL1 CUG block	IMPase Li cell	RGS12 GoLoco inh	NPSR antagonist	Tb PFK KinaseGlo	Tb PFK inh-2
O=C(Nc1ccc(Cl)cc1)Nc1cccnc1	17µM	n	n	n	n	u	u
C[C@@H]1CC[C@@H]2N(C1)C[C@H]1[C@@](O)([C@H](O)C[C@]3(O)[C@H]4CC[C@H]5[C@]6(O)O[C@]4(C[C@]13O)[C@@]5(C)CC[C@@H]6O)[C@@]2(C)O	x	x	n	n[14.2 µM]	x	x	x
O=C(COC(=O)c1cccc(S(=O)(=O)N2CCc3ccccc3C2)c1)NCc1ccco1	11µM	n	n	n	n	n	u
Clc1ccc(CN2C3=NCCN3c3ccccc32)cc1	23.9µM	n	n	n	n	21.3µM	26.9µM
COc1ccc(NCc2ccc([N+](=O)[O-])s2)cc1	u	u	n	n	n	13µM	27µM
O=C(CCc1ccccc1)NNC(=O)c1ccc(NC(=O)c2ccccc2)cc1	u	x	n	n	n	u	u
CC(C)[C@@]1(NC(=O)[C@@H]2C[C@@H]3c4cccc5[nH]cc(c45)C[C@H]3N(C)C2)O[C@@]2(O)C3CCCN3C(=O)[C@H](Cc3ccccc3)N2C1=O (some centres undefined)	x	x	n	n	u	x	x
O=[N+]([O-])c1ccc(Sc2cccc[n+]2[O-])c2nonc12	11µM	u	x	n	u	2.7µM	9.5µM
Oc1ccc(/C=N/N=C/c2ccc(O)c(O)c2)cc1O	2.7µM	u	x	x	x	u	u
OC[P+](CO)(CO)CO	x	x	n	n	x	x	x
CC(C)C[C@H]1C(=O)N2CCC[C@@H]2[C@]2(O)O[C@](NC(=O)[C@@H]3C=C4c5cccc6[nH]c(Br)c(c56)C[C@H]4N(C)C3)(C(C)C)C(=O)N12	x	x	n	n	x	x	x
Cc1ccc(C(=O)Nc2cccc([N+](=O)[O-])c2)cc1S(=O)(=O)Nc1cccc(C(=O)O)c1	19µM	n	n	n	n	7.6µM	19µM
CCC1(C)CC(C(N)=S)CCO1 (centres undefined)	u	n	x	n	n	x	x
C[C@]1(O)CC[C@H]2[C@@H]3[C@@H](O)CC4=CC(=O)CC[C@@]4(C)[C@H]3CC[C@]21C	x	x	n	n[14.2 µM]	x	x	x
C=CC(=O)OCC(C)C	x	x	n	n	x	x	x
Cc1c(Br)c(O)c(Br)c2sc(=O)oc12	u	x	x	n	n	n	n
O=C(O)C1C2c3ccccc3C(c3ccccc32)C1C(=O)Nc1ccccc1 (centres undefined)	n	n	n	n	n	x	x
Cc1ccc(S(=O)(=O)N2[C@@H](c3ccccc3F)C(C(=O)O)=CC[C@H]2c2ccc(Cl)c(Cl)c2)cc1	27µM	x	x	x	x	n	n
Clc1cccc2ccccc12	x	x	n	n	x	x	x
NC(=S)Nc1ccccc1	x	x	n	n	x	x	x
COC(C)C(O)(C(=O)OC1=CCN2CC[C@H](O)[C@H]12)C(C)C (some centres undefined)	x	x	n	n	x	x	x
CCC[CH2][Sn]([Cl])([Cl])[Cl]	x	x	n	n	x	x	x
NC(=O)c1cccn1Cc1cccc(Cl)c1	u	n	n	n	n	u	u
CC(NC(=O)C1CCN(C(=O)c2cccs2)CC1)c1ccc(S(N)(=O)=O)cc1 (centres undefined)	u	x	x	x	x	n	u
CNc1ccc2oc(C[C@H]3O[C@]4(CC[C@H]3C)O[C@H]([C@H](C)C(=O)c3ccc[nH]3)[C@H](C)C[C@H]4C)nc2c1C(=O)O	x	x	n	n	x	x	x
SMILES	Tb PFK inh-1	MBNL1 CUG block	IMPase Li cell	RGS12 GoLoco inh	NPSR antagonist	Tb PFK KinaseGlo	Tb PFK inh-2
CCCc1cc2c(n1CCO)C(C)C1CN(C(=O)c3ccccc3)C(C)(C(=O)OC)C21 (centres undefined)	x	x	n	n	x	x	x
NS(=O)(=O)c1ccc(NC(=O)Nc2cccc(Cl)c2)cc1	23.9µM	u	n	n	n	u	u
CCOC(=O)c1c(-c2ccco2)csc1NC(=O)COC(=O)c1cnccn1	6.7µM	x	x	x	x	24µM	n
CC1=C(C(=O)Nc2ccccc2)C(c2ccc[nH]2)n2ncnc2N1 (centres undefined)	u	x	x	x	x	u	n
Cc1ccc(C(=O)OCC(=O)c2ccc(CC(=O)N3CCOCC3)s2)c(C)c1	u	x	x	x	x	u	u
CN1C[C@@H](C(=O)N[C@@]2(C)O[C@]3(O)C4CCCN4C(=O)[C@@H](Cc4ccccc4)N3C2=O)C=C2c3cccc4[nH]cc(c34)C[C@@H]21 (some centres undefined)	x	x	n	n	x	x	x
CC(C)[C@@H](Br)C(=O)NCC(=O)O	x	x	n	n[14.2 µM]	x	x	x
